{"source": "the supplement of paper PMC10338343", "note": "± gives the standard deviation. In all, about 6,600 sequences were measured (“pre-steady-state target cleavage rate”: median about 0.07, highest 2% from about 0.72 on). This excerpt belongs to a sample that is enriched for the highest values.", "data": [{"system": "MIWI (PIWIL1) piRISC loaded with Kctd7 piRNA (30 nt)", "test": "pre-steady-state target cleavage rate (min^-1); MIWI and MILI are mouse PIWI proteins and EfPiwi is from a freshwater sponge; tags in brackets are library labels; higher = faster piRNA-guided slicing of the target", "details": "guide: Kctd7 piRNA 5'p-UGUUAAUCUCUCAGAGAAGGUGACAGUGAU; auxiliary factor: 500 nM mouse GTSF1", "description": "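Cleave-'n-Seq: a library of target RNAs (target site embedded in constant flanks, ACAGCATTCCGCGTTAGTGATATCCG... 5' flank; DNA-blocked outside the site) at 0.1 nM was incubated with 1 nM active mouse MILI or MIWI piRISC (synthetic 5'-monophosphorylated piRNA guide) with or without 500 nM mouse GTSF1 at 33 °C for 1 min to 16 h. Uncleaved targets were sequenced and normalised to non-target controls, and the pooled three trials were fitted to a burst-and-steady-state model to give the pre-steady-state cleavage rate (min^-1; k3 is constrained to at most 1e-4). Sequence is the target site only; target names encode pairing extent (gX:gY) and contiguous / 1-mismatch / 2-mismatch / bulge geometry. Fits with R² ≤ 0 are excluded.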", "values": [{"sequence": "UUCACUGUCACCUCCUCUGAGAGAUUAACA", "pre-steady-state target cleavage rate": "0.639 ± 0.021"}, {"sequence": "UUCACUGUCACAUUCUCUGAGAGAUUAACA", "pre-steady-state target cleavage rate": "0.682 ± 0.031"}, {"sequence": "AUACACUGUCACCUUCUCUGAGAGAUUAACA", "pre-steady-state target cleavage rate": "0.752 ± 0.05"}, {"sequence": "AUCACUGUCACCUUCUCUGAGAGAUUAACG [g2:g30:cont:t1G]", "pre-steady-state target cleavage rate": "0.713 ± 0.037"}, {"sequence": "UAGACUGUCACCUUCUCUGAGAGAUUAACC [g2:g27:cont:t1C]", "pre-steady-state target cleavage rate": "0.322 ± 0.03"}, {"sequence": "UAGUCUGUCACGCUUCUCUGAGAGAUUAACA", "pre-steady-state target cleavage rate": "0.506 ± 0.025"}, {"sequence": "UAGUCGUCACCUUCUCUGAGAGAUUAACA", "pre-steady-state target cleavage rate": "0.7 ± 0.049"}, {"sequence": "UAGUGACACACCAUCUCUGAGAGAUUAACA", "pre-steady-state target cleavage rate": "0.274 ± 0.027"}, {"sequence": "AUCACUGUCACCUUCUCUGAGAGAUUAAUCA", "pre-steady-state target cleavage rate": "0.381 ± 0.04"}, {"sequence": "UAGUCUGUCAACUUCUCUGAGAGAUUAACA", "pre-steady-state target cleavage rate": "0.593 ± 0.024"}, {"sequence": "UAGACUGUUCACCUUCUCUGAGAGAUUAACA", "pre-steady-state target cleavage rate": "0.771 ± 0.043"}, {"sequence": "UAGACUGUCACCUGUCUCUGAGAGAUUAACA", "pre-steady-state target cleavage rate": "0.561 ± 0.036"}, {"sequence": "UAGUGAGUCACCUUCUCUGAGUCUUUAAGA", "pre-steady-state target cleavage rate": "0.00546 ± 0.0039"}, {"sequence": "AACACUGUCAGCUUCUCUGAGAGAUUAACA", "pre-steady-state target cleavage rate": "0.753 ± 0.039"}, {"sequence": "UAGACUGUCACCCUUCUCUGAGAGAUUAACA", "pre-steady-state target cleavage rate": "0.517 ± 0.042"}, {"sequence": "AUCAGUGUCAGCUUCUCUGAGAGAUUAACA", "pre-steady-state target cleavage rate": "0.734 ± 0.034"}, {"sequence": "UACACUGCUCACCUUCUCUGAGAGAUUAACA", "pre-steady-state target cleavage rate": "0.623 ± 0.035"}, {"sequence": "AUCACUGUCAGCUUCUCUGAGAGUUUAACA", "pre-steady-state target cleavage rate": "0.149 ± 0.018"}, {"sequence": "UAGACUGUCACCUACUCUGAGAGUUUAACA", "pre-steady-state target cleavage rate": "0.147 ± 0.023"}, {"sequence": "UAGACUGUCACCUUCUCUGAGAGAUUAAUA", "pre-steady-state target cleavage rate": "0.414 ± 0.035"}, {"sequence": "AUCACCGUCACCUUCUCUGAGAGAUUAACA", "pre-steady-state target cleavage rate": "0.67 ± 0.026"}, {"sequence": "UAGUCUCUCACCAUCUCUGAGAGAUUAACA", "pre-steady-state target cleavage rate": "0.0365 ± 0.0075"}, {"sequence": "UACAGUGUCACCUUCUGUGAGAGAUUAACA", "pre-steady-state target cleavage rate": "0.662 ± 0.028"}, {"sequence": "UAGUGACUCACCUUCUCUGAUAGAUUAACA", "pre-steady-state target cleavage rate": "0.778 ± 0.035"}, {"sequence": "UUCUCUGUCACGUUCUCUGAGAGAUUAACA", "pre-steady-state target cleavage rate": "0.564 ± 0.026"}, {"sequence": "UACAUCUGUCACCUUCUCUGAGAGAUUAACA", "pre-steady-state target cleavage rate": "0.66 ± 0.027"}, {"sequence": "UUCACUGUCACCUUCUCUCUCAGAUUAACA", "pre-steady-state target cleavage rate": "0.00363 ± 0.0035"}, {"sequence": "UAGACUGUCAACUUCUCUGAGAGAUUAACA", "pre-steady-state target cleavage rate": "0.726 ± 0.049"}, {"sequence": "UACACCUGUCACCUUCUCUGAGAGAUUAACA", "pre-steady-state target cleavage rate": "0.79 ± 0.051"}, {"sequence": "AUCACUGACACCAUCUCUGAGAGAUUAACA", "pre-steady-state target cleavage rate": "0.603 ± 0.037"}, {"sequence": "AUCUCUGUCACCUUCUCAGAGAGAUUAACA", "pre-steady-state target cleavage rate": "0.245 ± 0.024"}, {"sequence": "AUCACUCAGACCUUCUCUGAGAGAUUAACA", "pre-steady-state target cleavage rate": "0.433 ± 0.024"}, {"sequence": "AACACUGUCACCUUCUCUGAGAGAUUAACA", "pre-steady-state target cleavage rate": "0.746 ± 0.03"}, {"sequence": "UUCACUGUCACCUUCUCUGUGAGAUUAUCA", "pre-steady-state target cleavage rate": "0.106 ± 0.025"}, {"sequence": "UAGUGACAGUGGAAGUCUGAGACAUAAACA", "pre-steady-state target cleavage rate": "< 0.0001"}, {"sequence": "UAGUCAGUCACCAUCUCUGAGAGAUUAACA", "pre-steady-state target cleavage rate": "0.706 ± 0.04"}, {"sequence": "UACACUGACACCUUCUCUGUGAGAUUAACA", "pre-steady-state target cleavage rate": "0.181 ± 0.019"}, {"sequence": "UAGACUGUCACCUUCUCUGAGGGAUUAACA", "pre-steady-state target cleavage rate": "0.741 ± 0.051"}, {"sequence": "UUCUCUGUCACCUUCUCUGAGAGAUUAACA", "pre-steady-state target cleavage rate": "0.585 ± 0.031"}, {"sequence": "UAGUCUGGUCACCUUCUCUGAGAGAUUAACA", "pre-steady-state target cleavage rate": "0.749 ± 0.046"}, {"sequence": "AUCACUGUUACCUUCUCUGAGAGAUUAACA", "pre-steady-state target cleavage rate": "0.553 ± 0.033"}, {"sequence": "UACACUGUCACCGUUCUCUGAGAGAUUAACA", "pre-steady-state target cleavage rate": "0.586 ± 0.03"}, {"sequence": "UUCACUGUUCACCUUCUCUGAGAGAUUAACA", "pre-steady-state target cleavage rate": "0.633 ± 0.036"}, {"sequence": "UAGUGACUCACGUUCUCUGAGAGUUUAACA", "pre-steady-state target cleavage rate": "0.0255 ± 0.006"}, {"sequence": "UAGUGAGUCACCUUCUCUGAGAGUAUAUGA", "pre-steady-state target cleavage rate": "0.0298 ± 0.012"}, {"sequence": "UACACUGAGACCUUCUCUGAGAGAUUAUGA", "pre-steady-state target cleavage rate": "0.0374 ± 0.015"}, {"sequence": "UACACUGACACCUUCUCUGAGAGUUUAACA", "pre-steady-state target cleavage rate": "0.904 ± 0.3"}, {"sequence": "UUCACUGUCACUUUCUCUGAGAGAUUAACA", "pre-steady-state target cleavage rate": "0.691 ± 0.026"}, {"sequence": "UAGUCUCUCACGUUCUCUGAGAGAUUAACA", "pre-steady-state target cleavage rate": "0.0195 ± 0.0042"}, {"sequence": "UUCUCUGUGACCUUCUCUGAGAGAUUAACA", "pre-steady-state target cleavage rate": "0.491 ± 0.023"}, {"sequence": "UAGUGACAGACCUUCUCUGAGAGAUAUACA", "pre-steady-state target cleavage rate": "0.0324 ± 0.0083"}, {"sequence": "AUCACUGUCACCUUCUCUGAGAGUUUAUCA", "pre-steady-state target cleavage rate": "0.753 ± 0.19"}, {"sequence": "UAGUGACUCACCUUCUGUGAGAGAUUAAGA", "pre-steady-state target cleavage rate": "0.088 ± 0.02"}, {"sequence": "AUCACUGUCACCAUUCUCUGAGAGAUUAACA", "pre-steady-state target cleavage rate": "0.741 ± 0.036"}, {"sequence": "AUGACUGUCAGCUUCUCUGAGAGAUUAACA", "pre-steady-state target cleavage rate": "0.721 ± 0.046"}, {"sequence": "UAGACUGUCUGGUUCUCUGAGAGAUUAUGA", "pre-steady-state target cleavage rate": "< 0.0001"}, {"sequence": "UUCACUGUCACGUUCUCUGAGAGAUUAACA", "pre-steady-state target cleavage rate": "0.681 ± 0.035"}, {"sequence": "UAGAGCUGUCACCUUCUCUGAGAGAUUAACA", "pre-steady-state target cleavage rate": "0.706 ± 0.047"}, {"sequence": "UAGACUGUCACCUUCUGUGAGAGAUAUUGA", "pre-steady-state target cleavage rate": "0.0117 ± 0.004"}, {"sequence": "UACACUGUCACCUUCUCUGAGAGAUGUAACA", "pre-steady-state target cleavage rate": "0.386 ± 0.051"}, {"sequence": "UACCACUGUCACCUUCUCUGAGAGAUUAACA", "pre-steady-state target cleavage rate": "0.773 ± 0.044"}, {"sequence": "UAGUGACAGACCUUCUCUGAGAGACUAACA", "pre-steady-state target cleavage rate": "0.0225 ± 0.0061"}, {"sequence": "UACACUGUCACCAUCUCUGAGAGAUUAACA", "pre-steady-state target cleavage rate": "0.532 ± 0.044"}, {"sequence": "AUCACUUUCACCUUCUCUGAGAGAUUAACA", "pre-steady-state target cleavage rate": "0.622 ± 0.027"}, {"sequence": "UUGACUGUCACGUUCUCUGAGAGAUUAACA", "pre-steady-state target cleavage rate": "0.711 ± 0.037"}, {"sequence": "UAGACUAUCACCUUCUCUGAGAGAUUAACA", "pre-steady-state target cleavage rate": "0.56 ± 0.026"}, {"sequence": "UAGACUGUCACCUUCUCUGAGAGAUUAACA [g2:g27:cont:t1A]", "pre-steady-state target cleavage rate": "0.805 ± 0.05"}, {"sequence": "UAGACUGUCACCUCUCUGAGAGAUUAACA", "pre-steady-state target cleavage rate": "0.321 ± 0.036"}, {"sequence": "AUCACUGUCACCGUUCUCUGAGAGAUUAACA", "pre-steady-state target cleavage rate": "0.774 ± 0.052"}, {"sequence": "AUCCACUGUCACCUUCUCUGAGAGAUUAACA", "pre-steady-state target cleavage rate": "0.712 ± 0.046"}, {"sequence": "UUCACUGUCACCUUGUCUGAGUGAUUAACA", "pre-steady-state target cleavage rate": "0.0394 ± 0.0054"}]}]}
